Results taken from PubChem BioAssay (NCATS).
Results filed as inconclusive are left out. Active and inactive are the calls of the source. Calls come from the whole dose curve; as a rule, active = well fitted inhibition curve with a large enough effect; inconclusive = small, poorly fitted or top-dose-only effect; inactive = flat fitted curve, though single readings scatter.

Tests used:
Assay in all cases: qHTS profiling for inhibitors of Plasmodium falciparum proliferation (AID 504749); note: nearly all actives have a fitted effect of over 60% in size
Conditions in all cases: P. falciparum in erythrocytes, SYBR Green DNA, 72 h; series mostly up to 28.7 µM
CP325 = system: CP325
Procedure, shortened: (§1)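 P. falciparum-infected erythrocytes (0.3% parasitemia, 2.5% hematocrit) incubated with compound 72 h at 37 C, 5% CO2. Parasite DNA detected by SYBR Green after lysis, overnight at room temperature; normalised to 0.29 uM artemisinin and DMSO.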

CP329 = system: CP329
Procedure, shortened: as §1

DFO2036 = system: DFO2036
Procedure, shortened: as §1

DIV14 = system: DIV14
Procedure, shortened: as §1

DIV17 = system: DIV17
Procedure, shortened: as §1

DIV30 = system: DIV30
Procedure, shortened: as §1

Dd2 = system: Dd2
Procedure, shortened: as §1

ECU = system: ECU
Procedure, shortened: as §1

FAB9 = system: FAB9
Procedure, shortened: as §1

GB4 = system: GB4
Procedure, shortened: as §1

HB3 = system: HB3
Procedure, shortened: as §1

JCK = system: JCK
Procedure, shortened: as §1

N140 = system: N140
Procedure, shortened: as §1

P93_24 = system: P93_24
Procedure, shortened: as §1

P94_40 = system: P94_40
Procedure, shortened: as §1

PAD = system: PAD
Procedure, shortened: as §1

PC15 = system: PC15
Procedure, shortened: as §1

PC26 = system: PC26
Procedure, shortened: as §1

CP335 = system: CP335
Procedure, shortened: as §1

ICS = system: ICS
Procedure, shortened: as §1

Measured: Potency
Potency is the fitted concentration of half-maximal effect.

O=C(/C=C/c1ccccc1)OCc1ccccc1
not listed: CP335 | ICS
inactive: all other assays above

Cc1cc(-n2nc3ccc(Cl)cc3n2)c(O)c(C(C)(C)C)c1
not listed: DFO2036 | ECU | N140 | P93_24 | P94_40 | PAD
inactive: all other assays above

CCCCCC(C)N (configuration not stated)
inactive: CP325 | CP329 | DFO2036 | DIV14 | DIV30 | FAB9 | GB4 | JCK | PC15 | PC26
active: Dd2 11.2 µM | ICS 5.01 µM

CC(CN(C)C)C(C)(O)Cc1ccc(Cl)cc1 (configuration not stated)
inactive: DFO2036 | FAB9 | HB3 | JCK | PAD | PC15
active: DIV17 6.01 µM | Dd2 7.94 µM | GB4 6.75 µM

CN1CCCN=C1COC(=O)C(O)(c1ccccc1)C1CCCCC1 (configuration not stated)
not listed: DIV14 | GB4
inactive: all other assays above

Cc1cc(C)c(NC(=O)CN(CC(=O)O)CC(=O)O)c(C)c1Br
not listed: DFO2036 | ECU | N140 | P93_24 | P94_40 | PAD
inactive: all other assays above

COC(=O)c1ccccc1C(=O)c1ccc(OCCN2CCCCC2)cc1
not listed: DIV14 | DIV17 | Dd2
inactive: all other assays above

Nc1c2c(nc3c1CCC3)CCCC2
active: DIV14 13.5 µM | DIV17 15.1 µM | Dd2 12.6 µM | GB4 16.9 µM | HB3 10 µM | ICS 12.6 µM | P94_40 11.2 µM

CCN1CC(CCN2CCOCC2)C(c2ccccc2)(c2ccccc2)C1=O (configuration not stated)
active: Dd2 12.6 µM
not listed: DIV14 | ECU | GB4 | N140 | P93_24 | P94_40 | CP335 | ICS
inactive: all other assays above

O=C1C(c2[nH]c3ccccc3c2O)=Nc2ccccc21
inactive: CP329 | CP335 | DFO2036 | Dd2 | FAB9 | JCK

NC(=O)c1ccc([N+](=O)[O-])cc1Cl
active: HB3 12.6 µM | ICS 4.47 µM
inactive: CP325 | CP329 | DFO2036 | DIV30 | Dd2 | FAB9 | JCK | P94_40

NC(=O)CCCCC1CCSS1 (configuration not stated)
inactive: CP325 | CP329 | CP335 | DFO2036 | Dd2 | FAB9 | JCK | N140 | PC15

CC1CCN(CCCC(=O)c2ccc(F)cc2)CC1
not listed: DIV14 | DIV17 | CP335
inactive: all other assays above

CN1C[C@@H]2C[C@H]1CN2c1cc2c(cc1F)c(=O)c(C(=O)O)cn2C1CC1
active: CP335 1.2 µM | Dd2 1.41 µM | P93_24 1.58 µM
inactive: DIV17 | FAB9 | HB3 | JCK | PAD

C[C@H]1COc2c(C3(N)CC3)c(F)cc3c(=O)c(C(=O)O)cn1c23
not listed: DIV14 | GB4 | CP335
inactive: all other assays above

O=C1c2ccccc2C(=O)C1c1ccc(Br)cc1
inactive: CP325 | CP329 | DIV30 | FAB9 | HB3 | JCK | N140 | PC15
active: Dd2 11.2 µM | GB4 9.53 µM | ICS 11.2 µM | P94_40 10 µM

CCCCCCCCCCCCCCCCCCO
not listed: DIV14 | DIV17
inactive: all other assays above

NCc1ccc(S(N)(=O)=O)cc1
active: HB3 3.98 µM | ICS 2.51 µM
not listed: DIV14 | DIV17 | GB4 | P93_24 | PC26 | CP335
inactive: all other assays above

Cc1cccc(C(=O)O)c1O
not listed: DIV14 | DIV17
inactive: all other assays above

CCCCCCCCCCC(CO)CCCCCCCC (configuration not stated)
active: ICS 8.91 µM
not listed: DIV14 | DIV17 | GB4 | P93_24
inactive: all other assays above

OC[C@@H](O)[C@@H](O)[C@H](O)[C@H](O)CO
not listed: CP335
inactive: all other assays above

Nc1ncnc(Nc2ccccc2)n1
not listed: DFO2036 | DIV17 | CP335
inactive: all other assays above

Cc1cc(OI)c(C(C)C)cc1-c1cc(C(C)C)c(OI)cc1C
inactive: CP329 | DFO2036 | FAB9 | JCK
active: DIV14 10.7 µM | DIV17 13.5 µM | Dd2 10 µM | GB4 13.5 µM | N140 12.6 µM | P94_40 11.2 µM | PC15 11.2 µM

Cc1c(Cn2ccnc2)c2ccccc2n1CCC(=O)O
not listed: CP325
inactive: all other assays above

Cc1[nH]c(C)c(Cl)c(=O)c1Cl
not listed: CP329 | GB4 | PC15 | PC26 | CP335 | ICS
inactive: all other assays above

CCCNC(C)(C)COC(=O)c1ccccc1
not listed: GB4 | PC26 | CP335
inactive: all other assays above

O=C(c1ccccc1)C(O)c1ccccc1 (configuration not stated)
not listed: DIV14 | DIV17 | GB4
inactive: all other assays above

N[C@@H](Cc1ccc(O)cc1)C(=O)O
not listed: CP325 | DIV30
inactive: all other assays above

CC(=O)OC[C@H]1O[C@@](COC(C)=O)(O[C@H]2O[C@H](COC(C)=O)[C@@H](OC(C)=O)[C@H](OC(C)=O)[C@H]2OC(C)=O)[C@@H](OC(C)=O)[C@@H]1OC(C)=O
active: P94_40 2.82 µM
not listed: CP329 | DFO2036 | ECU | N140 | P93_24 | PAD
inactive: all other assays above
